# Most compounds without a hit are left out; they make up all but 18% or so of the library.
# TDP1 cell noCPT = qHTS for Inhibitors of human tyrosyl-DNA phosphodiesterase 1 (TDP1): qHTS in cells in absence of CPT; Potency, µM (doses to about 46.2 µM), without a hit: at the top dose activity change, negative = growth inhibition, usual class: inhibitors; DT40 Tdp1-/- hTDP1 cells, no CPT, ATP luminescence, 48 h; hit rate 15% among 420,000; further: nearly all actives have a fitted effect of over 55% in size
#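 Luminescent ATP content (CellTiter-Glo) served as the growth readout. Knockout chicken DT40 cells expressing human TDP1 were exposed to compounds without camptothecin for a minimum 48 hr at 37 °C.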
# KAT2A inh = blocks human GCN5L2 histone acetyltransferase; Q92830; Potency, µM (doses to about 58.9 µM), for the others: at the highest dose activity change, negative = inhibition, most hits filed as inhibitors; GCN5L2 HAT assay, ThioGlo1 CoA-SH fluorescence; AID 504327; hit rate 0.21% among 390,000
#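 qHTS, 1536-well. 20nM enzyme, pH 7.5 HEPES/EDTA/Tween-20 buffer; 15 min compound preinc., RT. Start: 75uM H3(1-25), 70uM AcCoA, 50uM ThioGlo1. Read Ex340/Em540 at t=0 (autofluorescence flag) and t=20 min.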
# PLK1 PBD inh = blocks phosphopeptide binding to human PLK1 polo-box domain | Plk1 PBD binding of FITC phosphopeptide, fluorescence polarization | Potency, µM, inactives show max response, negative = inhibition, hits mostly inhibitors | hit rate 2.8% among 360,000; further: series mostly up to about 57 µM; nearly all actives have a fitted effect of over 65% in size
# TDP1 cell CPT = growth inhibition of DT40 Tdp1-/-;hTDP1 cells with camptothecin (screen for TDP1 inhibitors); chicken DT40 Tdp1-/-;hTDP1 cells + 20 nM CPT, ATP luminescence, 48 h; Potency, µM (doses to about 46.2 µM), without a hit: at the highest dose activity change, negative = growth inhibition, hits mostly inhibitors; hit rate 12% among 420,000; AID 686979; further: nearly all actives have a fitted effect of over 55% in size
#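 Chicken DT40 Tdp1-/- cells stably complemented with human TDP1 were seeded at 400 cells/well in medium containing 20 nM camptothecin, exposed to pin-transferred compounds, and grown at 37 °C for at least 48 hr. Viability was read as ATP luminescence.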
# VDR inh = vitamin D3 receptor (human) inhibition; P11473; AID 504847; hit rate 0.93% among 400,000; Potency, µM, for the others: max response, negative = inhibition, most hits filed as inhibitors; VDR-SRC2-3 peptide fluorescence polarization, 2 h
#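 Signal is fluorescence polarization, reporting how far test compounds block the interaction of VDR with the SRC2-3 coregulator peptide after a 2 h room-temperature incubation.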
# TDP1 inh = inhibitors of human tyrosyl-DNA phosphodiesterase TDP1; recombinant TDP1, AlphaScreen DNA substrate cleavage; Potency, µM (titrated, usually from 130 µM), for the others: at the top dose activity change, negative = inhibition, usual class: inhibitors; hit rate 0.28% among 350,000; AID 485290; further: nearly all actives have a fitted effect of over 40% in size
#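 Signal: AlphaScreen proximity between streptavidin donor and anti-FITC acceptor beads on intact substrate. Reaction: Tdp1 1 nM, substrate 15 nM final, 5 min RT after 15 min compound preincubation.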
# * = called active by the depositor; ? = inconclusive; · = no result shown; [ ] = remark or other dose. The call rests on the fitted dose curve; in most records, active means well fitted curve in the direction sought with a large enough effect; inconclusive means small, poorly fitted or top-dose-only effect, or another doubt; inactive means no such curve, though single readings can be large; an effect the other way counts as inactive or inconclusive. On the % scale 0 is the no-effect control and ±100 the full control effect; potency means the concentration at half of the fitted maximal effect.
SMILES,TDP1 cell noCPT,KAT2A inh,PLK1 PBD inh,TDP1 cell CPT,VDR inh,TDP1 inh
COc1ccc(NC(=O)C2CCCN2S(=O)(=O)c2ccc3c(c2)CCCC(=O)N3)cc1Cl (configuration not stated),?,-10%,·,?,3%,3%
CC(NCc1ccc([N+](=O)[O-])cc1)C1COc2ccccc2O1 (configuration not stated),21µM*,4%,-27%,-1%,-1%,·
COC(=O)c1sccc1-n1cccc1C(=O)C(=O)N1CC(C)OC(C)C1 (configuration not stated),-20%,-1%,-1%,-18%,6%,-1%
CCOC(=O)CC1(NC(=O)c2cc(COc3c(F)cccc3F)on2)CCCCC1,8.2µM*,-7%,-1%,12µM*,-15%,-7%
O=[N+]([O-])c1ccc(N2CCCCC2)cc1N1CCOCC1,-17%,-6%,-1%,3%,1%,6%
O=C(c1ccc(-c2ccccc2)cc1)C1CCCN(C(=O)c2ccncc2)C1 (configuration not stated),?,-2%,-15%,3.7µM*,27%,3%
CC(C)CCNC(=O)c1onc(CSc2nc3ccccc3[nH]2)c1C(=O)NCCC(C)C,16µM*,-20%,9%,?,5%,·
Cc1ccc(NC(=O)CSc2ccc(-c3ccccn3)nn2)c(C)c1,?,4%,-4%,?,-13%,-2%
CCN(CC)C(=O)Cn1cnc2sc(C(=O)Nc3cc(OC)c(OC)c(OC)c3)c(C)c2c1=O,12µM*,0%,-1%,?,16%,1%
CCOc1ccccc1N1CC(c2nc3ccccc3n2CCOc2ccccc2OC)CC1=O (configuration not stated),?,-5%,·,?,2%,3%
COCCNC(=O)C1Cc2c(-c3ccc(NC(C)=O)cc3)ccnc2O1 (configuration not stated),?,·,-3%,?,·,·
CC(OC(=O)c1ccc(Cl)c(S(N)(=O)=O)c1)C(=O)NCc1ccc2c(c1)OCO2 (configuration not stated),-15%,-8%,-12%,15%,-9%,-8%[0.505 µM]
CC1CCN(C(=O)C(C)OC(=O)c2ccc(S(C)(=O)=O)c([N+](=O)[O-])c2)CC1 (configuration not stated),2.2µM*,·,·,0.89µM*,-14%,0%
COCCNc1nc(Oc2ccc(NC(C)=O)cc2)c2sc(-c3ccccc3)cc2n1,?,·,0%,?,·,·
CCn1cc2nc(SCc3ccccc3)n(Cc3ccc(C)cc3)c(=O)c2n1,10µM*,-8%,·,16µM*,13%,5%
CSc1nc(Cl)cc(Nc2ccc(O)cc2)n1,?,-12%,-7%,?,-6%,0%
O=C(c1ccc2c(=O)n3c(nc2c1)CCCCC3)N1CCN(c2ccc(Cl)cc2)CC1,18µM*,?,-7%,23µM*,4%,·
O=C(C[C@H]1C(=O)N(c2ccc(Br)cc2)C[C@@H]1Cc1ccccc1)Nc1ccccc1,?,·,-2%,?,·,·
Cc1nn(CCO)c(N)c1C1(O)C(=O)Nc2c(Cl)cc(Cl)cc21 (configuration not stated),3.3µM*,-14%,-7%,4.1µM*,21%,5%
CC(=O)c1ccc(S(=O)(=O)NCC(=O)N2CCN(C/C=C/c3ccccc3)CC2)cc1,-24%,1%,27µM*,?,-16%,4%
COc1ccc(-c2nnc(SCC(=O)Nc3cccc(C(F)(F)F)c3)s2)cc1,?,-5%,·,?,7%,3%
